High-throughput results (PubChem)
SMN2 splice up: increases expression of the SMN2 splice variant | HEK293 SMN2-luciferase splicing reporter, luminescence, 30-36 h | Potency, µM (series often up to 46.1 µM), for the others: top-dose activity change, positive = activation, usual class: activators | 2.8% of 210,000 active | AID 1458; further: % of control where 0% means no effect; nearly all actives have a fitted effect of over 55% in size
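HEK293 cells carry an SMN2 […]–luciferase reporter in which exon 7 inclusion puts luciferase in frame. Cells were plated 10-12 h before compound addition, then incubated 30-36 h at 37C. ONE-Glo luminescence was read; sodium butyrate at 4.5 mM final served as control.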
NPC1 prom act: NPC1 promoter activation | 2.4% of 320,000 active | Potency, µM (titrated, usually from 9.22 µM), without a hit: at the top dose activation, actives largely listed as activators | AID 485313 | Huh7 NPC1 promoter luciferase reporter, 24 h; further: % of control where 0% means no effect; nearly all actives have a fitted effect of over 60% in size
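Stably transfected Huh7 (NPC1 promoter→luciferase), 1500 cells/well in Opti-MEM + 10% FBS, 2 h settle, then compound 24 h at 37 °C. Luminescence after 10 min with Amplite reagent.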
Rab9 promoter act: activators of Rab9 promoter. 2.8% of 320,000 active. Potency, µM (series often up to 9.22 µM), without a hit: top-dose activation, negative = inhibition, most hits filed as activators. Huh7 Rab9 promoter-luciferase reporter, luminescence, 24 h; further: % of control where 0% means no effect; nearly all actives have a fitted effect of over 60% in size
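Huh7 reporter line, Rab9 promoter upstream of luciferase. Compound exposure 24 h at 37 °C in reduced-serum medium with 10% FBS. Read-out: luminescence.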
FLuc modulator: firefly luciferase modulation, counter-screen for miR-21 project; P08659; purified FLuc, Km substrates, luminescence inhibition; Potency, µM (series often up to 57.5 µM), for inactives: at the top dose activity change, negative = inhibition, hits mostly inhibitors; 6.9% of 360,000 active; AID 588342;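 further: plate controls were vehicle for no effect and reference inhibitor for full effect; nearly all actives have a fitted effect of over 55% in size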
Target sequence (P08659 whole entry, looked up): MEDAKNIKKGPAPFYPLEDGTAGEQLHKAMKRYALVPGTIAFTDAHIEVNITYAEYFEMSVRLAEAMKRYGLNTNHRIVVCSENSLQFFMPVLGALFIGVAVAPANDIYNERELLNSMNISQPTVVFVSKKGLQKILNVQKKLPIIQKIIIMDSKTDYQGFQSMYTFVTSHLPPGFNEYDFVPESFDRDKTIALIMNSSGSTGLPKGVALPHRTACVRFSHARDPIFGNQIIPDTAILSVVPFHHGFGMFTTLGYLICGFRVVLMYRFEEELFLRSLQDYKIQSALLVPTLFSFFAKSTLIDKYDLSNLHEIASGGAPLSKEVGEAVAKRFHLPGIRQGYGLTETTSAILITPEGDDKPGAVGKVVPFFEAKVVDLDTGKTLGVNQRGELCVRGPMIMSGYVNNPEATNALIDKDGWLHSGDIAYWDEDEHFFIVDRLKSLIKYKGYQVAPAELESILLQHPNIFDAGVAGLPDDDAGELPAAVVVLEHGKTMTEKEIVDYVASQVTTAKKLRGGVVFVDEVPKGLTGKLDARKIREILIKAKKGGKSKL
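Purified P. pyralis luciferase (10nM final) with 10uM D-luciferin and 10uM ATP (Km levels) in 50mM Tris acetate pH 7.5, 10mM Mg acetate, 0.01% Tween-20, 0.05% BSA; qHTS 6-point titration, ~60 µM downward; luminescence read.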
ELG1 genotoxic: inducers of genotoxicity in HEK293T ELG1-luciferase cells; Potency, µM (series often up to 46 µM), without a hit: at the top dose activity change, positive = activation, usual class: activators; 1.3% of 330,000 active; HEK293T ELG1-luciferase reporter, luminescence, 16 h; further: % of control where 0% means no effect; nearly all actives have a fitted effect of over 60% in size
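After overnight (16 hr) compound treatment at 37 °C, ELG1-luciferase HEK293T cells were lysed with ONE-Glo; luminescence quantified 30 min later at room temperature.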
p53 reactivation: mutant p53 re-activation in reporter cells; H1299 p53-A138V BP100-luciferase reporter, luminescence, 24 h; Potency, µM (titrated, usually from 92.2 µM), for the others: top-dose activity change, positive = activation, usual class: activators; 0.063% of 320,000 active; further: % of control where 0% means no effect; nearly all actives have a fitted effect of over 45% in size
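p53-null H1299 cells stably carrying temperature-sensitive p53-A138V and a BP100-luciferase reporter were pinned with compounds (4-point, 1:5 series) and held 24 hrs at 37 deg C. Luminescence was read 10 min after detection reagent.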
* marks the source's active call; other numbers are inactive results; ? = inconclusive; / = no result shown; [ ] = dose if it differs, or a comment. This is a sample that favours compounds with a hit; in the whole collection about 7.4% have one here. The call rests on the fitted dose curve; in most records, active means well fitted curve in the direction sought with a large enough effect; inconclusive means small, poorly fitted or top-dose-only effect, or another doubt; inactive means no such curve, though single readings can be large; an effect the other way counts as inactive or inconclusive. Potency means the concentration at half of the fitted maximal effect.

SMILES | SMN2 splice up | NPC1 prom act | Rab9 promoter act | FLuc modulator | ELG1 genotoxic | p53 reactivation
Brc1cccc(CNCC2CCCO2)c1 (stereo not given) | / | -1.3% | 10.4% | 0.6% | 0.3% | 2.4%
N#C/C(=C\c1ccco1)c1nc2ccccc2s1 | 11.2µM* | 28.9% | ? | 1.69µM* | 7.31µM* | ?
COc1ccc(-c2nc3ccccn3c2/N=C/c2ccc(OC)c(OC)c2)cc1O | 5.7% | -5.2% | 6.5% | 13.5µM* | 7.6% | 6.6%
N/C(Cc1nc(-c2ccc(Br)cc2)cs1)=N\O | / | 21.3% | ? | ? | 1.0% | 29.0%
C/C(=N\NC(=O)c1cc(C)nc2ccccc12)c1cccs1 | / | 0.3% | -9.1% | 0.2% | -1.7% | 0.1%
O=C(CCS(=O)(=O)c1cccs1)Nc1ccc(C(=O)Nc2cccc(Cl)c2)cc1 | ? | / | / | -4.6% | / | /
Cc1ccc(C(=O)Nc2ccncc2)o1 | -6.4% | 1.2% | 1.7% | -1.7% | -1.5% | -1.7%
CNS(=O)(=O)c1ccc(NC(=O)c2ccc(Cl)cc2Cl)cc1 | -9.4% | -3.7% | 2.6% | -12.8% | -0.4% | -9.8%
Nc1nc2ccccc2n1/N=C/c1ccc(Br)cc1 | 35.5µM* | ? | ? | ? | 16.4µM* | ?
COC(=O)c1cc(NS(=O)(=O)c2ccc3c(c2)OCCO3)ccc1Cl | -21.4% | / | / | ? | / | /
COc1ccc(C(=O)O)cc1N1C(=O)Nc2ccccc2N1O | -8.8% | 2.7% | -1.0% | 1.7% | -3.5% | -3.9%
CCC1CN(S(=O)(=O)c2cc(-c3onc(C)c3C)ccc2C)c2cc(Cl)ccc2O1 (stereo not given) | / | / | / | -2.3% | / | /
N/C(=N\OC(=O)c1ccc2ccccc2c1)c1cccc([N+](=O)[O-])c1 | 13.9%[1.84 µM] | 26.4% | 12.2% | 1.9µM* | ? | ?
Cc1cc(CN(C)C(=O)c2ccc3nc(Cc4ccccc4F)oc3c2)on1 | / | 2.82µM* | 3.16µM* | ? | -3.1% | -0.1%
Cc1ccc(NC(=O)CN2C(=O)CCn3nc(-c4cccn4C)cc32)cc1 | / | / | / | 3.5% | / | /
CN(C)C(=O)c1ccc2c(c1[N+](=O)[O-])C(=O)c1ccccc1C2=O | 11.2µM* | ? | ? | 3.6% | 8.0% | ?
C[C@H](NS(=O)(=O)c1ccccc1F)C(=O)OCC(=O)Nc1ccc2c(c1)OCCO2 | / | / | / | / | 3.5% | 4.8%
O=C(CCl)Nc1ccccc1C(=O)Nc1ccc2c(c1)OCO2 | / | 0.708µM* | 0.398µM* | -4.3% | 13.3% | ?
Cc1cc(NC(=O)c2cccc(Cl)c2)n[nH]1 | / | 2.82µM* | 2.51µM* | 19µM* | ? | ?
CCOc1ccc(CN(C)C(=O)CCc2ccc(S(=O)(=O)N3CCCCCC3)cc2)cc1 | / | -7.3% | -20.1% | 3.2% | -7.3% | -1.8%
O=C(N/N=C/c1cccc(OC(=O)c2ccccc2Cl)c1)c1cccnc1 | / | 24.1% | 10.5% | 23.9µM* | 18.1% | 25.6%
CCOC(=O)Cc1csc(NC(=O)c2cc3c(s2)CCCC3)n1 | -1.5% | 1.41µM* | 0.562µM* | 1.35µM* | ? | 17.6%
COc1cc(NC(=O)c2ccc3c(c2)OCCO3)ccc1NC(=O)c1ccco1 | / | 22.4% | 29.4% | 3.38µM* | 0.6% | 2.6%
CN(c1ccccc1)c1nc2ccsc2c(=O)s1 | ? | ? | 3.16µM* | 12µM* | 13µM* | ?
Cc1oc(-c2ccoc2)nc1CN(CC1CCC(=O)N1)C(C)C (stereo not given) | / | -3.6% | -1.3% | -1.3% | 3.5% | 3.5%
CCN1C(=O)c2cccc3c(S(=O)(=O)N(C(C)=O)c4ccc(OC(C)=O)cc4)ccc1c23 | / | / | / | / | 17.5% | -7.4%
CN1N=C(C(=O)N2CCCC(N3CCN(c4ccc(F)cc4)CC3)C2)CCC1=O (stereo not given) | / | 1.8% | 1.4% | 0.4% | -9.1% | -0.3%
